Source: PubChem BioAssay (EPA / NIEHS)
Records with an inconclusive call do not appear. Activity calls are given as the source filed them. Rule for the calls: active = hit-call score of the fitted dose curve at least 0.9, where 1 is the maximum; inconclusive = response in the unintended direction; inactive = score below 0.9.

Test: ATG_XTT_Cytotoxicity: Cytotoxicity Assessment in the Attagene TRANS-FACTORIAL HepG2 Assay (AID 2283584)
Outline: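 Viability endpoint from XTT after 24 h chemical exposure of reporter-transfected human HepG2 liver cells; signal loss fitted relative to DMSO negative control.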

Row | SMILES | outcome
1 | O=C1c2ccccc2C(=O)c2cc(S(=O)(=O)O)ccc21 | inactive
2 | CC1=CP(=O)(c2ccccc2)CC1 (centres undefined) | inactive
3 | Oc1ccc(/C=C/c2cc(O)cc(O)c2)cc1 | inactive
4 | CC(=O)OC1CCCCC1C(C)(C)C (centres undefined) | inactive
5 | CCC(C)c1ccccc1 (centres undefined) | inactive
6 | CC(=O)OCCc1ccccc1 | inactive
7 | O=C(OCCc1ccccc1)c1ccccc1 | inactive
8 | CCCCC1CCC(=O)O1 (centres undefined) | inactive
9 | CCCSSCCC | inactive
10 | CC(=O)c1ccccc1O | inactive
11 | CC(CCC(=O)O)(c1ccc(O)cc1)c1ccc(O)cc1 | inactive
12 | CC(C)c1ccc(O)c(C(C)C)c1 | inactive
13 | CC(C=O)c1ccccc1 (centres undefined) | inactive
14 | CC(=O)CCC1=C(C)CCCC1(C)C | inactive
15 | CCOC(=O)C1=NOC(c2ccccc2)(c2ccccc2)C1 | inactive
16 | Clc1cc(Cl)c(Cl)c(Cl)c1Cl | inactive
17 | CO[Si](C)(C)OC | inactive

Row | SMILES | outcome
18 | CC(C)(C)C1CCC(=O)CC1 | inactive
19 | CCCCCCCCCCCC(=O)OCC | inactive
20 | CCCCCCCO | inactive
21 | CCC[Si](OC)(OC)OC | inactive
22 | CC(C)=NNC(N)=S | inactive
23 | COC(=O)C=Cc1ccccc1 | inactive
24 | O=C(Oc1ccccc1)c1ccccc1O | inactive
25 | O=C1CCCCCCCCCCCN1 | inactive
26 | COc1nccnc1CC(C)C | inactive
27 | O=C(O)CCC(=O)O | inactive
28 | Fc1ccc(Br)cc1 | inactive
29 | CCCCCOC(=O)CCCCC | inactive
30 | CC1(C)CC(O)CC(C)(C)N1[O] | inactive
31 | CCC(=O)C1CC(C(C)C)CC=C1C (centres undefined) | inactive
32 | NNS(=O)(=O)c1ccc(Oc2ccc(S(=O)(=O)NN)cc2)cc1 | inactive
33 | CCCCCCCCCCCCCc1ccccc1 | inactive
34 | CN(C)Cc1cc(CN(C)C)c(O)c(CN(C)C)c1 | inactive
